Measurements as given in the supplement of paper PMC10515830.
Counter-ions that a name gives are not always drawn.

tested on: Danio rerio larvae (5 dpf); test: difference in startle response vs DMSO (percentage points); higher = stronger startle than DMSO; settings: 10 µM; exposure time 6 h
Method in brief: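 Wild-type 5 dpf zebrafish larvae in 96-well plates were given 100 µL egg water containing library compound at 10 µM final for 6 h. After 3 h of exposure, plates at 28.5 ℃ were photographed every 6 s during a 3-h programme of moving lines and 100 ms, 400Hz tones. Z-LaP Tracker (a DeepLabCut model) quantified each behaviour, averaged over 48 larvae per compound. Values are the compound mean minus the DMSO-vehicle control, in percentage points.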

Row | SMILES | difference in startle response
1 | COc1ccccc1OCCNCC(O)COc1cccc2[nH]c3ccccc3c12 (stereo not drawn) [Carvedilol] | 2.07
2 | CC(=O)OCC(=O)[C@@]1(O)CC[C@H]2[C@@H]3CCC4=CC(=O)CC[C@]4(C)[C@@]3(F)[C@@H](O)C[C@@]21C [Fludrocortisone Acetate] | 4.97
3 | CC(=O)S[C@@H]1CC2=CC(=O)CC[C@]2(C)[C@H]2CC[C@@]3(C)[C@@H](CC[C@@]34CCC(=O)O4)[C@H]12 [Spironolactone] | -1.12
4 | COc1cc2c(cc1OC)CC(=O)N(CCCN(C)C[C@H]1Cc3cc(OC)c(OC)cc31)CC2 [Ivabradine (hydrochloride)] | 0.00664
5 | Cc1ccc(Nc2nccc(N(C)c3ccc4c(C)n(C)nc4c3)n2)cc1S(N)(=O)=O [Pazopanib] | -4.32
6 | COC(=O)c1ccc2c(c1)NC(=O)/C2=C(\Nc1ccc(N(C)C(=O)CN2CCN(C)CC2)cc1)c1ccccc1 | -5.51
7 | C[C@@H](O)[C@@H]1NC(=O)[C@H](CCCCN)NC(=O)[C@@H](Cc2c[nH]c3ccccc23)NC(=O)[C@H](Cc2ccccc2)NC(=O)[C@@H](NC(=O)[C@H](N)Cc2ccccc2)CSSC[C@@H](C(=O)N[C@H](CO)[C@@H](C)O)NC1=O [Octreotide (acetate)] | -0.00387
8 | CN1C(=O)CC(C)(c2ccccc2)C1=O (stereo not drawn) [Methsuximide] | 8.76
9 | CNC(=C[N+](=O)[O-])NCCSCc1ccc(CN(C)C)o1 [Ranitidine (hydrochloride)] | 4.48
10 | CC(=O)N[C@@H](CS)C(=O)O [N-acetyl-L-Cysteine] | 3.63
11 | CCc1c2c(nc3ccc(OC(=O)N4CCC(N5CCCCC5)CC4)cc13)-c1cc3c(c(=O)n1C2)COC(=O)[C@]3(O)CC [Irinotecan (hydrochloride hydrate)] | -2.28
12 | CN(C)CC[C@@H](c1ccc(Cl)cc1)c1ccccn1 [Dexchlorpheniramine (maleate)] | 3.98
13 | NS(=O)(=O)c1cc2c(cc1Cl)NCNS2(=O)=O [Hydrochlorothiazide] | 3.06
14 | CCc1cc2c(cc1N1CCC(N3CCOCC3)CC1)C(C)(C)c1[nH]c3cc(C#N)ccc3c1C2=O | 3.84
15 | CC(=O)OCC(=O)[C@@]1(OC(C)=O)[C@@H](C)C[C@H]2[C@@H]3C[C@H](F)C4=CC(=O)C=C[C@]4(C)[C@@]3(F)[C@@H](O)C[C@@]21C [Diflorasone Diacetate] | -5.05
16 | C[C@@H]1C[C@H]2[C@@H]3CCC4=CC(=O)C=C[C@]4(C)[C@@]3(F)[C@@H](O)C[C@]2(C)[C@@]1(O)C(=O)CO [Dexamethasone] | -3.99
17 | OC[C@H]1O[C@@H](O[C@@H]2[C@@H](CO)OC(O)(CO)[C@H]2O)[C@H](O)[C@@H](O)[C@H]1O (mixture of isomers) [Lactulose] | -1.72
18 | C[C@@H](CN1CC(=O)NC(=O)C1)N1CC(=O)NC(=O)C1 [Dexrazoxane] | 0.825
19 | Nc1c(CC(=O)O)cccc1C(=O)c1ccc(Br)cc1 [Bromfenac (sodium salt)] | -1.71

Row | SMILES | difference in startle response
20 | N=C(N)NCCCC[C@@H]1NC(=O)CCSSC[C@@H](C(N)=O)NC(=O)[C@@H]2CCCN2C(=O)[C@H](Cc2c[nH]c3ccccc23)NC(=O)[C@H](CC(=O)O)NC(=O)CNC1=O [Eptifibatide] | 3.19
21 | CC(C)c1nc(CN(C)C(=O)N[C@H](C(=O)N[C@@H](Cc2ccccc2)C[C@H](O)[C@H](Cc2ccccc2)NC(=O)OCc2cncs2)C(C)C)cs1 [Ritonavir] | 0.564
22 | COc1ccc(Cl)cc1C(=O)NCCc1ccc(S(=O)(=O)NC(=O)NC2CCCCC2)cc1 [Glyburide (potassium salt)] | 5.16
23 | O=C(NC1CCN(CCCCC2(C(=O)NCC(F)(F)F)c3ccccc3-c3ccccc32)CC1)c1ccccc1-c1ccc(C(F)(F)F)cc1 [Lomitapide] | -3.26
24 | CC(C)NCC(O)c1cc(O)cc(O)c1 (stereo not drawn) [Metaproterenol (hemisulfate)] | 0.666
25 | Cc1c(-c2ccccc2)oc2c(C(=O)OCCN3CCCCC3)cccc2c1=O [Flavoxate (hydrochloride)] | 1.49
26 | Cc1cccc(CN2CCN(C(c3ccccc3)c3ccc(Cl)cc3)CC2)c1 (stereo not drawn) [Meclizine (hydrochloride)] | -8.4
27 | O=c1[nH]c(=O)n([C@H]2C[C@H](O)[C@@H](CO)O2)cc1F [Floxuridine] | -2.11
28 | CON(C)Cc1ccc(O)c2c1C[C@H]1C[C@H]3[C@H](N(C)C)C(=O)C(C(N)=O)=C(O)[C@@]3(O)C(=O)C1=C2O | -2.07
29 | CCN(CC)CC(=O)Nc1c(C)cccc1C [Lidocaine] | -4.05
30 | CC(C)OC(=O)CCC/C=C\C[C@@H]1[C@@H](/C=C/C(F)(F)COc2ccccc2)[C@H](O)C[C@@H]1O [Tafluprost] | -0.187
31 | Nc1nc(=O)n([C@@H]2CS[C@H](CO)O2)cc1F [Emtricitabine] | -4.62
32 | CCCCCCCCc1ccc(CCC(N)(CO)CO)cc1 [Fingolimod] | -4.94
33 | Cc1cn([C@H]2C=C[C@@H](CO)O2)c(=O)[nH]c1=O [Stavudine] | -2.71
34 | Oc1ccc(C2CNCCc3c2cc(O)c(O)c3Cl)cc1 (stereo not drawn) [Fenoldopam (mesylate)] | -2.3
35 | CC1CNc2c(cccc2S(=O)(=O)N[C@@H](CCCNC(=N)N)C(=O)N2CC[C@@H](C)C[C@@H]2C(=O)O)C1 (stereo partly drawn) [Argatroban] | 2.67
36 | CC(C)C(=O)Nc1ccc([N+](=O)[O-])c(C(F)(F)F)c1 [Flutamide] | -7
37 | NC(=O)N[C@@H](CCC(=O)O)C(=O)O [N-Carbamyl-L-Glutamic Acid] | -0.75
38 | CO/N=C(\C(=O)N[C@@H]1C(=O)N2C(C(=O)O)=C(COC(N)=O)CS[C@H]12)c1ccco1 [Cefuroxime (sodium salt)] | 5.54
